{"source": "PubChem BioAssay AID1259319", "about": "(Sanford-Burnham Center for Chemical Genomics, 2017)", "note": "In all, about 3,000 compounds went through this assay and about 1,800 (60%) were called active. The set was probably picked from earlier hits. These entries were drawn from the full list. A number with no mark means an inactive call.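 How the source made its calls: active means activation at or above a set limit, or at least 3 SD above the negative control mean; inactive means the rest.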", "data": [{"biological_target": "Nuclear receptor subfamily 1 group D member 1 (Homo sapiens) (UniProt P20393)", "sequence (P20393 whole entry, looked up)": "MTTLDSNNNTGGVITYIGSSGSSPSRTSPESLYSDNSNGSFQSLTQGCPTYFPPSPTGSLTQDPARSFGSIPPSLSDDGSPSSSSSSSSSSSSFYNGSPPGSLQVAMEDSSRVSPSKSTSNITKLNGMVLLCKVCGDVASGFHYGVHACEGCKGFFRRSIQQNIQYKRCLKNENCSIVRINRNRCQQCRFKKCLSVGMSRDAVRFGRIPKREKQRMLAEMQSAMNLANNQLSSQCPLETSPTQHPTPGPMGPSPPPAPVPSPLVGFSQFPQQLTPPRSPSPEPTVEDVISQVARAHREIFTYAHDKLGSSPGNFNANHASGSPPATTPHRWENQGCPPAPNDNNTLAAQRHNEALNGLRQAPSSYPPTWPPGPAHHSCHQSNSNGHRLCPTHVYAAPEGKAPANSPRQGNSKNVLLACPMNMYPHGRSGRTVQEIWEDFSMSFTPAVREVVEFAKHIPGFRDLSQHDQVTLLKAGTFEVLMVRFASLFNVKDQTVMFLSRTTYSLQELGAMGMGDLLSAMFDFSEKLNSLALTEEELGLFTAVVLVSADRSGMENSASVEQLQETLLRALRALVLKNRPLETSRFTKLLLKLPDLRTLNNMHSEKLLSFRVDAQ", "assay": "Rev-erbα–DNA interaction modulation, retest – biochemical, FITC-DNA, fluorescence polarization, single point, confirmation (AID 1259319);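 further: 0% = 35 nM protein with DMSO and 100% = 750 nM protein high control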", "details": "Rev-erb alpha FITC-DNA binding, 90 min, at 25 µM, stronger effect = higher value", "values": [{"smiles": "COc1ccc(S(=O)(=O)N2CCOCC2)cc1C(=O)Nc1nc2ccccc2s1", "activation": "20.7% (active)"}, {"smiles": "C=C(C)C1CC=C(C)/C(=N\\NC(=O)CNc2ccccc2OC)C1", "note": "(stereo unspecified)", "activation": "6.76%"}, {"smiles": "CCOc1ccc(NC(=O)CSc2ncnc3c2sc2ccccc23)cc1", "activation": "107% (active)"}, {"smiles": "COc1ccc(-c2csc(NC(=O)c3ccc(N4C(=O)CCC4=O)cc3)n2)cc1OC", "activation": "16.5%"}, {"smiles": "Cc1cc(N/C=C\\C(=O)c2ccc(Cl)c(Cl)c2)no1", "activation": "4.17%"}, {"smiles": "CCc1ccccc1NC(=O)c1cc(-c2ccc3c(c2)OCO3)on1", "activation": "10.4%"}, {"smiles": "O=C1Cc2ccccc2Sc2ccc(Cl)cc21", "activation": "23.2% (active)"}, {"smiles": "Cc1nn(C)cc1N1C(=O)c2cccc3c(N)ccc(c23)C1=O", "activation": "181% (active)"}, {"smiles": "CCOC(=O)C1=C(c2ccccc2)O/C(=C(/C(=O)OC)C(F)(F)F)S1", "activation": "0.229%"}, {"smiles": "N#Cc1c(N)nc2c3c(sc(=N)c2c1N)NC(=O)CC3c1ccccc1Cl", "note": "(stereo unspecified)", "activation": "35% (active)"}, {"smiles": "COc1ccc(S(=O)(=O)N2CCN(c3ncnc4c(-c5ccccc5)nsc34)CC2)cc1", "activation": "8.1%"}, {"smiles": "C=CCn1c(=NC(=O)c2ccc(S(=O)(=O)N3CCCC3)cc2)sc2cc(NC(C)=O)ccc21", "activation": "34.3% (active)"}, {"smiles": "COc1ccc(/C=C2\\SC(=S)N(CCCC(=O)NC3CCCC3)C2=O)cc1OC", "activation": "31.3% (active)"}, {"smiles": "COc1ccccc1N1CCN(CC(=O)Nc2ccnn2C2CCCC2)CC1", "activation": "-5.83%"}, {"smiles": "CCCc1nc(SCC(=O)Nc2ccc(S(=O)(=O)N(C)C)cc2)c2ccccc2n1", "activation": "18.2% (active)"}, {"smiles": "COC(=O)c1c(NC(C)=O)sc(C(=O)Nc2ccccc2OC)c1C", "activation": "9.45%"}, {"smiles": "COC(=O)c1cccc(Cn2ccc3ccc(-c4ccc5ccn(C(=O)c6ccccc6C)c5c4)cc32)c1", "activation": "89.9% (active)"}, {"smiles": "Cc1cc(Br)cn2c(Cc3ccccc3C(F)(F)F)c(-c3ccc(Cl)cc3)nc12", "activation": "7.64%"}, {"smiles": "CCCCCCSc1ccc(-c2nc3ccc(Cl)cn3c2NCc2ccccc2)cc1", "activation": "12.7%"}, {"smiles": "CCOc1ccc(-c2nnc3ccc(SC)nn23)cc1", "activation": "26% (active)"}, {"smiles": "C=CCNC(=O)CC12CC3CC(C1)CC(CC(=O)NCC=C)(C3)C2", "activation": "-0.299%"}, {"smiles": "COc1ccc(-c2nnc3ccc(SCc4ccccc4)nn23)cc1", "activation": "14.9% (active)"}, {"smiles": "O=S(=O)(c1ccc(Br)cc1)c1nc(-c2ccccc2)oc1NCc1cccnc1", "activation": "5.25%"}, {"smiles": "COc1cc(Cl)c(C)cc1NC(=O)COC(=O)c1cc(SC)ccc1Cl", "activation": "23.3% (active)"}, {"smiles": "COc1cccc(-n2c(SCC(=O)c3c[nH]c4ccccc34)nc3ccccc3c2=O)c1", "activation": "30.8% (active)"}, {"smiles": "N#Cc1c(-c2ccc(F)cc2)cc(C2CC2)nc1SCC(=O)c1cccs1", "activation": "65.1% (active)"}]}]}
